# Source: PubChem
# Rows were chosen to be rich in hits. Some 12% of all compounds tested hit in one or more screens of this group.
# L3MBTL1 inh – qHTS Assay for the Inhibitors of L3MBTL1 | AID 485360, 2010 | 230,000 compounds, 0.66% hits | Potency, µM (top dose mostly 57.1 µM), usual class: inhibitors | AlphaScreen L3MBTL1–H3K9me1 peptide binding; further: nearly all actives have a fitted effect of over 60% in size
#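 AlphaScreen assay: L3MBTL1 (50 nM final) was preincubated 30 min at room temperature with biotinylated H3(1-15)K9me1 peptide (75 nM final), then 30 min with library compounds; streptavidin donor and nickel chelate acceptor beads (10 ug/mL final) added, 30 min dark.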
# G9a inh – qHTS Assay for Inhibitors of Histone Lysine Methyltransferase G9a; Histone-lysine N-methyltransferase EHMT2 (Homo sapiens), Q96KQ7; G9a H3K9 monomethylation, AlphaScreen, 2 h; Potency, µM (doses to about 102 µM), actives largely listed as inhibitors; 350,000 compounds, 8.8% hits; AID 504332, 2011; further: nearly all actives have a fitted effect of over 75% in size
# Target sequence (Q96KQ7 913-1193 limits assumed): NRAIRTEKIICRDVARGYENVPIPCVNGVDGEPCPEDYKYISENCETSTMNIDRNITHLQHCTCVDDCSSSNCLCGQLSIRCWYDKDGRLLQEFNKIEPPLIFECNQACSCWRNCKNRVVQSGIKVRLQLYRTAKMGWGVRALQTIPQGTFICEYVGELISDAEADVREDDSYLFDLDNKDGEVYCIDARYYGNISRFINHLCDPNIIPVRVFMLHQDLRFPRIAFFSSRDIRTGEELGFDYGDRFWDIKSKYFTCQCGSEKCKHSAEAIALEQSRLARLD
#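 Readings reflect AlphaScreen signal from monomethyl-H3K9 antibody detection. HMT at 20 nM; substrate b-H3K9 500 nM; cofactor SAM 20 uM; 2 h RT reaction; compounds tested as titrations in qHTS with 15 min preincubation.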
# BAZ2B block – qHTS Assay for Inhibitors of BAZ2B; AID 504333, 2011; Potency, µM (highest dose often 114 µM), actives largely listed as inhibitors; Bromodomain adjacent to zinc finger domain protein 2B (Homo sapiens), Q9UIF8; 360,000 compounds, 4.4% hits; AlphaScreen BAZ2B-H3K14Ac peptide displacement; further: nearly all actives have a fitted effect of over 60% in size
#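 Protein-peptide AlphaScreen: BAZ2B 50 nM, b-H3K14Ac 50 nM, 1x PBS pH 7.4 + 0.01% Tween-20. Preincubation 30 min RT; cpd 30 min RT (top 110 uM); beads 20 min RT, light-protected.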
# JMJD2A Tudor inh – qHTS Assay for Inhibitors of JMJD2A-Tudor Domain. Lysine-specific demethylase 4A (Homo sapiens), O75164. AlphaScreen JMJD2A-Tudor / H3K4me3 peptide binding. Potency, µM (highest dose often 114 µM), actives largely listed as inhibitors. 390,000 compounds, 4.4% hits; further: nearly all actives have a fitted effect of over 50% in size
# HP1b chromo inh – HTS for Inhibitors of HP1-beta Chromodomain Interactions with Methylated Histone Tails. 390,000 compounds, 0.56% hits. AlphaScreen HP1-beta / biotin-H3K9me3 peptide binding. Chromobox protein homolog 1 (Homo sapiens), P83916. Potency, µM (top dose mostly 114 µM), hits mostly inhibitors; further: nearly all actives have a fitted effect of over 70% in size
# Target sequence (P83916 whole entry, looked up): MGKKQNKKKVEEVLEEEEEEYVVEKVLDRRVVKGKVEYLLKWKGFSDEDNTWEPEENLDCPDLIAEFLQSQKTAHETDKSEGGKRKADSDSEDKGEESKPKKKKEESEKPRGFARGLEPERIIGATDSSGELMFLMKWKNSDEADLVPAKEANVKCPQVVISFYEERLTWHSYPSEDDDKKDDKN
#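 HP1-beta protein (50 nM final) preincubated 30 min at room temperature with biotinylated H3(1-18)K9me3 peptide (50 nM) in PBS pH 7.4, 0.01% Tween-20, then compound added for 30 min. AlphaScreen streptavidin donor/nickel chelate acceptor beads (10 ug/mL final), 30 min dark, luminescence read.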
# Sfp PPTase inh – qHTS Assay for Inhibitors of Bacillus subtilis Sfp phosphopantetheinyl transferase (PPTase) | 4'-phosphopantetheinyl transferase ffp (Bacillus subtilis), Q9F4F7 | Biochemical Sfp PPTase activity, qHTS | Potency, µM, most hits filed as inhibitors | 310,000 compounds, 3.5% hits | AID 1490, 2009;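 further: the enzyme is Sfp with the accession as filed and its product quenches rhodamine fluorescence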
#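 Compounds were incubated with enzyme (final 15 nM) for 15 min at room temperature before substrate addition started the reaction. Fluorescence at 525 nm excitation, 598 nm emission was recorded immediately and after 30 minutes.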
# Hits are given with their value; . = inactive; ? = inconclusive; / = no result given; [ ] = remark or other dose. The call rests on the fitted dose curve; in most records, active means well fitted curve in the direction sought with a large enough effect; inconclusive means small, poorly fitted or top-dose-only effect, or another doubt; inactive means no such curve, though single readings can be large; an effect the other way counts as inactive or inconclusive.
SMILES,L3MBTL1 inh,G9a inh,BAZ2B block,JMJD2A Tudor inh,HP1b chromo inh,Sfp PPTase inh
CCc1ccc(NC(=O)C(NS(=O)(=O)c2cccs2)C(C)C)cc1 (stereo not drawn),/,.,.,.,.,/
O=C(O)c1ccc(Cn2cnc3scc(-c4ccccc4)c3c2=O)cc1,.,.,.,.,.,.
Cc1ccc(NC(=O)CSc2nnc(N)s2)cc1S(=O)(=O)N1CCOCC1,.,50.1µM,.,.,.,/
CNS(=O)(=O)c1cc(-c2nnc(Nc3cc(C)ccc3C)c3ccccc23)ccc1C,/,?,.,.,.,/
Cc1sc2ncnc(NCC(c3ccco3)N(C)C)c2c1C (stereo not drawn),.,.,.,1.58µM,?,.
CCCOc1ccc(C2c3c(oc4ccccc4c3=O)C(=O)N2CCN(CC)CC)cc1OC (stereo not drawn),.,50µM,.,.,.,.
S=C(NCc1ccncc1)NC1CCCC1,.,50µM,.,.,.,.
O=C(COc1ccc(C(=S)N2CCOCC2)cc1)N1CCOCC1,/,.,.,.,.,.
CCNc1nn2ccccc2c1/C=C(\C#N)C(=O)OCC,.,.,.,.,.,.
CCN1CCN(Cc2ccc(NC(=O)c3ccc(C)c(NC(=O)c4c[nH]c5cc(C(F)(F)F)ccc5c4=O)c3)cc2C(F)(F)F)CC1,/,?,?,.,.,79µM
NC(C(=O)O)c1nn[nH]n1 (stereo not drawn),/,/,/,10µM,.,.
NC(=O)c1ccc(NC(=O)COC(=O)c2cc([N+](=O)[O-])ccc2N2CCOCC2)cc1,.,12.6µM,.,.,.,/
COC(=O)CCC(=O)OC1(C)C(=O)C2=CN(c3ccc(OC)cc3)C(c3ccc(OC)cc3)=CC2=C(Br)C1=O (stereo not drawn),/,/,/,40µM,?,.
COc1ccccc1N(CC(=O)N/N=C(\C)c1ccc(F)cc1)S(=O)(=O)c1ccccc1,.,.[12.7 µM],.,.,.,/
CC(=O)C1=C(C)N(Cc2ccccc2)C(=O)N[C@H]1c1cccc(C(F)(F)F)c1,.,.,.,.,.,.
COC(=O)C1=C[C@@H](C(=O)OC)C2C3=C(C(=O)[C@@]2(CC(C)C)NC(=O)c2ccccc2)[C@H](C)n2c(=O)n(C)c(=O)n2[C@@H]3C1 (stereo partly drawn),/,/,/,.,.,.
c1ccc(CSc2ccc(-c3ccccn3)nn2)cc1,/,.,6.3µM,7.9µM,.,.
CCNc1nc(NCC)n2c(SCc3nc4ccccc4c(=O)[nH]3)nnc2n1,.,.[12.7 µM],.,.,.,.
CN(Cc1nc2ccccc2n1C)S(=O)(=O)c1ccc(F)cc1,.,.,.,.,.,.
Cc1cc(NC(=S)N(CCCN2CCN(C)CC2)Cc2ccco2)ccc1Cl,.,32µM,.,.,.,.
COc1ccc(Cl)cc1NC(=S)Nc1ccccc1C,.,/,.,14µM,.,.
CCOc1ncccc1C(=O)OCC(=O)c1cc(OC)c(OC)c(OC)c1,/,.[12.7 µM],.,.,.,.
Nc1ccc(C(=O)N2CCCC2)cc1,.,.,.,.,.,.
C/C=C(\C)C(=O)Nc1cccc(C2=NOC3(C2)C[C@@H](C(N)=O)N(C(=O)/C(C)=C/C)C3)c1 (stereo partly drawn),/,.,.,.,.,.
Cc1ccc(-c2cc(C(=O)N3CC(C)OC(C)C3)c3ccccc3n2)o1 (stereo not drawn),.,10µM,.,.,.,/
SMILES,L3MBTL1 inh,G9a inh,BAZ2B block,JMJD2A Tudor inh,HP1b chromo inh,Sfp PPTase inh
CCCN1CCc2c(sc(NC(=O)CCS(=O)(=O)c3ccccc3)c2C(=O)OC)C1,/,40µM,.,.,.,.
CC(=O)c1ccc(NC(=O)CNCC(c2ccccc2)N(C)C)cc1 (stereo not drawn),.,14.1µM,.,2.82µM,.,79.4µM
CN1C(=O)NC(c2ccccc2[N+](=O)[O-])C2=C1CC(C)(C)CC2=O (stereo not drawn),/,50.1µM,.,.,.,.
COC(=O)[C@@H]1C[C@@]1(C)[C@@H](NC(=O)OCc1ccccc1)c1ccccc1,/,/,/,/,/,.
COc1ccc(-c2ccc(C3C4C=CCCC4(C)C(=O)N3Cc3ccccc3)c(F)c2)cc1 (stereo not drawn),/,/,/,.,.,?
CCc1ccc[n+](-c2[nH]c(=O)sc2/C=N/N=C(\[O-])CCn2c3ccccc3c3ccccc32)c1,.,44.7µM,?,.,?,.
Cc1c(C(=O)Nc2nc(-c3ccccn3)cs2)oc2ccccc12,?,?,35µM,?,?,/
CCOC(=O)C1CCCN(CC(O)COCc2ccc3c(c2)OCO3)C1 (stereo not drawn),.,11µM,56µM,1µM,?,.
O=C(CSc1nc2ccccc2n1S(=O)(=O)c1ccccc1)N1CCCCC1,.,70.8µM,.,.,.,.
COc1ccc(C(=O)Nc2cccc3c2CCCC3)cc1OC,.,/,.,.,.,.
CCN(CC)C(=O)c1[nH]cnc1C(=O)N[C@H](C)c1ccccc1,.,.[0.501 µM],.,89µM,.,/
COc1ccc(C(NC(=O)/C=C\c2ccco2)c2ccc(OC)c(OC)c2)cc1 (stereo not drawn),.,25.1µM,.,50.1µM,.,20µM
CC(=O)N(/N=C1\Sc2ccccc2C1=O)c1cccc(C)c1,.,?,39.8µM,.,.,.
S=C(Nc1ccccc1)Nc1nc2ccccc2n1CCOc1ccccc1,10µM,.,6.3µM,45µM,.,.
COc1cccc(C(=O)Nc2cccc(C(=O)OCc3cc(=O)n4c5c(sc4n3)CCCC5)c2)c1,/,.,.,.,.,/
C/C(=N\Nc1nc(C)c(C)s1)c1ccc([N+](=O)[O-])cc1,.,18µM,35µM,?,?,?
COc1ccc(CCNc2ccc(C(CC(N)=O)NC(=O)c3cc(C)cc(C)c3)cc2[N+](=O)[O-])cc1 (stereo not drawn),.,/,?,?,.,.
O=C(CC(=O)c1ccccc1)Nc1ccc(Cl)cc1,/,.,.,.,.,.
CC(=O)N1N=C(c2ccccc2)CC1c1ccc(F)cc1 (stereo not drawn),.[2.29 µM],.[0.501 µM],.,.,.,.
COc1ccc2[nH]c(C)c(CCNS(=O)(=O)c3cc(F)ccc3OC)c2c1,/,.,?,?,.,/
NC(=O)C1CCCN(C(=O)c2ccc(Cl)cc2)C1 (stereo not drawn),.,.[12.7 µM],.,.,.,.
COc1cc(O)c(C(=O)c2ccccc2)cc1O,/,/,/,/,/,11µM
O=C(CSc1nnc(NC(=O)C2CCC2)s1)Nc1ccc(N2CCOCC2)cc1,.,50.1µM,.,.,.,.
CC1(C)CC(NC(=O)c2cc(S(=O)(=O)N3CCCCC3)ccc2Cl)CC(C)(C)N1,/,.,.,.,.,.
Cc1[nH]c2c(Br)cccc2c1[C@H]1[C@@H](CC#N)C1(C)C,.,?,.,?,.,.
C#Cc1ccc([C@@H]2C=C(C(=O)O)O[C@H](OCc3ccc(CO)cc3)C2)cc1,.,?,.,.,.,.
